An excerpt weighted towards active compounds, which were near 19% of everything screened.
IL-1B inflam inh = inhibitors of inflammasome signaling (IL-1 beta secretion) | activity change, % at 57.5 µM | 360,000 tested, 4.7% active | THP-1 LPS/ATP IL-1B secretion, AlphaLISA, 16 h; active compounds read low; in the data active = activity change below about -50%; inconclusive = mostly about -30% to -49%
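THP-1 cells pretreated 1 hr with compounds (up to 57.5 uM final), then stimulated with LPS (250 ng/mL final) plus ATP (1.25 mM final); secreted IL-1B measured by AlphaLISA after 16 hr, decreased signal indicating inhibition.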
HT1080-NT tox = kills 2HG-producing HT-1080-NT fibrosarcoma cells | HT-1080-NT fibrosarcoma viability, CellTiter-Glo ATP luminescence, 48 h | 360,000 tested, 1.6% active | Potency, µM (top dose mostly 46.1 µM), without a hit: top-dose activity, negative = less viability, most hits filed as cytotoxic;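 note: NT is the 2HG producing partner of a matched IDH1 knockdown line; potency is the fitted concentration of half-maximal effect; 0% = DMSO-treated cells and -100% = media-only wells without cells; nearly all actives have a fitted effect of over 55% in size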
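Compounds were tested in concentration-response format on HT-1080-NT cells for 48 hours at 37 degrees C. Cell viability came from CellTiter-Glo luminescence; curves were classified by r2, response magnitude and activity.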
HT1080 IDH1KD tx = HT-1080 IDH1 knockdown cell toxicity (counter line); HT-1080 IDH1 knockdown viability, ATP luminescence, 48 h; Potency, µM (doses to about 46.1 µM), without a hit: top-dose activity, negative = toxicity, hits mostly cytotoxic; 360,000 tested, 2% active; AID 686971;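 note: potency is the fitted concentration of half-maximal effect; 0% = DMSO wells and -100% = cell-free medium wells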
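IDH1KD HT-1080 cells, 750/well, RPMI + 5% FBS; compound pinned after 2 h settling; 48 h, 37 °C; CellTiter-Glo luminescence; % activity normalised to DMSO and no-cell wells; curves fitted, classed by r2 and efficacy.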
TDP1 cell CPT = growth inhibition of DT40 Tdp1-/-;hTDP1 cells with camptothecin (screen for TDP1 inhibitors); chicken DT40 Tdp1-/-;hTDP1 cells + 20 nM CPT, ATP luminescence, 48 h; Potency, µM (doses to about 46.2 µM), without a hit: at the highest dose activity change, negative = growth inhibition, actives largely listed as inhibitors; 420,000 tested, 12% active; AID 686979; note: potency is the fitted concentration of half-maximal effect; nearly all actives have a fitted effect of over 55% in size
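Chicken DT40 Tdp1-/- cells stably complemented with human TDP1 were seeded at 400 cells/well in medium containing 20 nM camptothecin, exposed to pin-transferred compounds, and grown at 37 °C for at least 48 hr. Viability was read as ATP luminescence.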
DT40 TDP1 no CPT = qHTS for Inhibitors of human tyrosyl-DNA phosphodiesterase 1 (TDP1): qHTS in cells in absence of CPT. DT40 Tdp1-/- hTDP1 cells, no CPT, ATP luminescence, 48 h. Potency, µM (highest dose often 46.2 µM), for inactives: at the highest dose activity change, negative = growth inhibition, usual class: inhibitors. 420,000 tested, 15% active; note: potency is the fitted concentration of half-maximal effect; nearly all actives have a fitted effect of over 55% in size
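Growth of hTDP1-complemented DT40 Tdp1-knockout cells is measured by ATP luminescence after at least 48 hr compound exposure at 37 °C, with DMSO substituting for the 20 nM CPT used in the parallel screen.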
Numbers without * were called inactive; ? = inconclusive; . = not tested or not shown; ! = not active in a repeat. Unless noted, calls come from the whole dose curve; as a rule, active = well fitted curve in the direction sought with a large enough effect; inconclusive = small, poorly fitted or top-dose-only effect, or another doubt; inactive = no such curve, though single readings can be large; an effect the other way counts as inactive or inconclusive. Unless noted, % is set by controls: 0 for no effect and ±100 for the full control effect.

SMILES	IL-1B inflam inh	HT1080-NT tox	HT1080 IDH1KD tx	TDP1 cell CPT	DT40 TDP1 no CPT
CC(C)C(=O)Nc1ccc(C(=O)Nc2ccc(Br)cc2F)cc1	-10	5%	5%	?	-11%
COc1ccc(CN2C(=O)c3ccccc3C2C(=O)NC2CCCC(C)C2C)c(OC)c1 (stereo not given)	-28	0%	-2%	?	?
O=C(NNc1cccc(Cl)n1)Nc1ccccc1	-10	7%	3%	1%	-16%
CCn1c(/C=C/c2ccc(O)cc2)nc2ccccc2c1=O	-96*	-25%	-11%	?	26µM*
N#C/C(=C\c1cc2ccccc2nc1N1CCCCC1)C(N)=O	?	-17%	-13%	?	?
C[C@@H]1CC[C@]2(C(=O)O[C@@H]3O[C@H](CO)[C@@H](O)[C@H](O)[C@H]3O)CC[C@]3(C)C(=CCC4[C@@]5(C)CC[C@H](O[C@@H]6OC[C@H](O)[C@H](O[C@@H]7O[C@H](CO)[C@@H](O)[C@H](O)[C@H]7O)[C@H]6O)C(C)(C)C5CC[C@]43C)C2[C@]1(C)O (stereo not given in full)	9	2%	-1%	-13%	5%
O=C(CN(C1CC1)S(=O)(=O)c1ccc(S(=O)(=O)N2CCCCCC2)cc1)Nc1ccccc1	12	?	?	-9%	-25%
Cc1cc(C)n(-c2nc(C)c(C)c(=O)n2CC(=O)Nc2ccc(Cl)c(Cl)c2)n1	.	.	.	15µM*	7.3µM*
O=C(O)c1ccccc1C(=O)NCC(O)COCC1CC=CCC1 (stereo not given)	12	3%	3%	-1%	-30%
O=C(O)c1ccccc1SCc1nc2ccccn2c1Br	5	-3%	0%	4%	-2%
COP(=O)(OC)C(Nc1ccc(C)cc1)c1ccc([N+](=O)[O-])cc1 (stereo not given)	-10	2%	2%	-8%	-26%
Cc1[nH]c2ccccc2c1C1(O)C(=O)N(Cc2ccc(Cl)cc2)c2ccccc21 (stereo not given)	.	.	.	5.8µM*	5.2µM*
COc1ccc(Cl)cc1N(CC(=O)N(C)C)S(=O)(=O)c1ccc(C)c([N+](=O)[O-])c1	20	5%	2%	?	21µM*
CCOC(=O)c1ccc(N2C(=O)c3n[nH]c(-c4ccco4)c3C2c2ccccc2OC)cc1 (stereo not given)	.	.	.	18µM*	6.5µM*
COCCN=C1N[C@@H](c2ccccc2)C(C(=O)OC)=C(C)N1Cc1ccccc1	-17	2%	9%	?	23µM*
O=C(COc1ccc(F)cc1)Nc1ccc2nc(SCC(=O)N3CCc4ccccc43)sc2c1	.	.	.	2.6µM*	2.6µM*
CCOC(=O)CS(=O)(=O)c1ccccc1	?	6%	7%	-7%	0%
Oc1c(Br)cc(Br)cc1/C=N/NC(=S)N[C@H]1CC2C=CC1C2 (stereo not given in full)	90	?	21µM*	?	?
CCN(c1ccccc1)S(=O)(=O)c1ccc(OC)c(NC(=O)c2ccccc2OC)c1	11	-10%	-6%	21µM*	?
CCOc1ccc(N(CC(=O)NCc2cccc(OC)c2)S(=O)(=O)c2c(C)noc2C)cc1	-5	-25%	-1%	1%	?
COc1ccc(/C=C2\C(=O)NC(=O)c3ccccc32)cc1OC	51	0%	12%	1.6µM*	1.5µM*
CCN(CC)c1ccc(S(=O)(=O)Nc2cc(Cl)ccc2Cl)cc1NC(=S)NC(=O)C1CCCC1	-50*	?	?	?	?
CCCc1nc2sc3c(N4CCCCC4)ncnc3c2c2c1CCCC2	.	.	.	-6%	1%
O=C(NC(=S)Nc1nc2c(ccc3ccccc32)s1)c1cccs1	0	2%	16%	?	15µM*
CN(C)c1ccc(C=Cc2ccnc3ccccc23)cc1N	-1	23µM*	?	10µM*	10µM*
SMILES	IL-1B inflam inh	HT1080-NT tox	HT1080 IDH1KD tx	TDP1 cell CPT	DT40 TDP1 no CPT
CS(=O)(=O)Nc1ccc(-c2ccc3nccn3c2)cc1	10	?	3%	?	-17%
Cc1nn(CC(=O)NCCCN2CCC(N3CCCCC3)CC2)c(=O)c2cc(-c3ccccc3)nn12	-20	-5%	-1%	7.3µM*	4.1µM*
CC(=O)c1c(N2CCCCC2)nc(=S)n(Cc2ccccc2)c1C	-18	1%	-24%	26µM*	?
CC(=O)c1ccc(NC(=O)CN2C(=O)CCC2=O)cc1	-1	17%	22%	19%	-4%
O=S1(=O)CC(N2CCC(Cc3ccccc3)CC2)CN1C1CCCCC1 (stereo not given)	17	-16%	-11%	?	?
CN1CCN(C(=O)CCCN2C(=O)/C(=C/c3cccc(Br)c3)SC2=S)CC1	-100*	?	18µM*	-22%	?
COC(=O)c1ccc(=O)n(-c2ccc(OC)cc2)c1	-7	0%	-4%	2%	-6%
OCc1ccc(-c2nn(Cc3ccccc3)c3ccccc23)o1	-11	-24%	-21%	11µM*!	18µM*!
Nn1c(SCC(=O)NCCCc2ccccc2)nnc1-c1cccnc1	-5	0%	9%	-24%	-8%
Cc1ccc(SCC(=O)OCC(=O)N(CCC#N)c2ccccc2)cc1C	12	12%	18%	-3%	2%
CCC(CC)=N/N=C/c1c(O)n(CC)c2cc(C3=NNC(=O)CC3)ccc12	-11	-14%	-7%	?	9.2µM*
Cc1ccc(N2CCN(c3ccc(NCc4nc5ccccc5n4C)cc3)CC2)cc1	6	0%	-5%	?	16µM*
NC(=O)CN1CCN(c2cccc(Cl)c2)CC1	-8	4%	1%	0%	-10%
Cc1ccc(S(=O)(=O)N2CCCCC2c2cccnc2)c(C)c1C (stereo not given)	0	0%	-3%	?	23µM*
COc1ccc(CCNc2nc(-c3ccco3)cc(C(F)(F)F)n2)cc1OC	-8	-11%	-5%	?	?
Cc1cc(C)cc(C(=O)N/N=C/c2ccoc2)c1	-11	-26%	?	-3%	24%
COCCn1c(=O)[nH]c2cc(C(=O)N3CCN(Cc4ccc5c(c4)OCO5)CC3)ccc2c1=O	13	5%	1%	-30%	-2%
Cc1c(CN(C)C(=O)C2CCC(=O)N(Cc3ccccc3F)C2)[nH]c2ccccc12 (stereo not given)	-1	-10%	-7%	-28%	-29%
COc1ccc(OCc2nc(N)nc(Nc3ccc(C)cc3)n2)cc1	-14	-1%	-4%	-17%	?
CCOc1ccc(C(=O)NC(=S)Nc2ccccc2OC)cc1[N+](=O)[O-]	-13	10%	7%	-21%	-28%
OC(c1ccccc1)(c1nc(/C=C/c2ccc(C(F)(F)F)cc2)cs1)C(F)(F)F (stereo not given)	-2	?	?	?	23µM*
